# Data reported in PubChem BioAssay (EPA / NIEHS).
# “And” between values parts separate entries of the source, which are not always exact repeats. Identical values can stand only once. Some structures have more than one record in an assay (separate samples or runs), and their calls can disagree. The source made the active and inactive calls. How the source made its calls: active means hit-call score of the fitted dose curve at least 0.9, where 1 is the maximum; inactive means score below 0.9.
# Read-out: Monocyte Chemoattractant Protein-1 (MCP1), CCL2 (gene 6347)
# Experiment: BSK_LPS_MCP1: BioMAP Diversity Plus: LPS Assay for Monocyte Chemoattractant Protein-1 (MCP1) Biomarker Activity (AID 2283081);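 on AC50: secreted MCP-1 protein quantified by ELISA in culture supernatant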
# Details: primary human HUVEC with PBMC; actives raise or lower the signal
# Outline: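 Values derive from bidirectional fitting against DMSO of ELISA-measured MCP-1 in a human primary endothelial and mononuclear cell co-culture, 24 h after chemical addition under LPS activation.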
SMILES,outcome,AC50
C=CCc1ccc2c(c1)OCO2,inactive,
COC(=O)c1ccccc1N,inactive,
CCNS(=O)(=O)C(F)(F)C(F)(F)C(F)(F)C(F)(F)C(F)(F)C(F)(F)C(F)(F)C(F)(F)F,inactive,48.8 µM (active) and 51.7 µM (active)
CCC12COCN1COC2,inactive,

# Read-out: not listed separately
# Experiment: BSK_LPS_PGE2: BioMAP Diversity Plus: LPS Assay for Prostaglandin E2 (PGE2) Biomarker Activity (AID 2283082);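 on AC50: secreted prostaglandin E2 measured by ELISA in LPS-stimulated co-culture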
# Details: primary human HUVEC with PBMC; actives raise or lower the signal
# Outline: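 HUVEC plus PBMC co-culture stimulated with LPS; secreted PGE2 quantified by ELISA 24 h after chemical dosing. Activity fitted bidirectionally against DMSO as negative control and baseline; parallel SRB total-protein staining served as cytotoxicity check.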
SMILES,outcome,AC50
O=C(Oc1ccc(Br)cc1)N1CCN2CCC1CC2,inactive,
ClC1=C(Cl)[C@]2(Cl)[C@H]3[C@H]([C@@H]4C=C[C@H]3C4)[C@@]1(Cl)C2(Cl)Cl,inactive,
CCCCCCCCCCCCCN1CC(C)OC(C)C1 (configuration not stated),inactive,
CN(C)c1ccc(C(=O)c2ccc(N(C)C)cc2)cc1,,2.63 µM (active)
Cc1ccc([N+](=O)[O-])cc1,inactive,
CN(C)[C@@H]1C(=O)C(C(N)=O)=C(O)[C@@]2(O)C(=O)C3=C(O)c4c(O)cccc4[C@@](C)(O)[C@H]3C[C@@H]12,inactive,
C[C@]12C=CC3=C4CCC(=O)C=C4CC[C@H]3[C@@H]1CC[C@@H]2O,,7.31 µM (active)
O=[N+]([O-])C(Br)(CO)CO,inactive,
O=Cc1ccco1,inactive,
c1ccc(N=Nc2ccccc2)cc1,inactive,
Cn1cc(-c2ccccc2)c(=O)c(-c2cccc(C(F)(F)F)c2)c1,,2.7 µM (active)
CCOc1cccc(C2(N3CCN(c4ccccc4)CC3)CCC(C)CC2)c1 (configuration not stated),inactive,
[O-][Cl+]O,inactive,
CCN(CC)N=O,inactive,
CCCSC(=O)N(CCC)CCC,inactive,
CC(C)(O)c1cnn2c(-c3ccc(F)c(-c4c(F)cccc4C#N)c3)cnc2n1,,30.6 µM (active)
c1ccc(NNc2ccccc2)cc1,,10.6 µM (active)
Clc1ccc(Cl)c(Cl)c1,inactive,
CC(C)COC(=O)c1ccccc1C(=O)OCC(C)C,,9.78 µM (active)
CN(C)C(=O)Nc1ccc(Cl)cc1,inactive,
[As]#[In],inactive,
COP(=S)(OC)SCN1C(=O)c2ccccc2C1=O,inactive,
N#CC(Br)(Br)C(N)=O,inactive,
C=CCc1ccc2c(c1)OCO2,inactive,
COC(=O)c1ccccc1N,inactive,
CCNS(=O)(=O)C(F)(F)C(F)(F)C(F)(F)C(F)(F)C(F)(F)C(F)(F)C(F)(F)C(F)(F)F,inactive,
CCC12COCN1COC2,inactive,
